Laboratory results published in PubChem BioAssay (EPA / NIEHS).
Where “and” joins values, the source holds several entries; their conditions need not be identical. Equal entries are not always repeated. Some structures have more than one record in an assay (separate samples or runs), and their calls can disagree. Calls of active or inactive are those of the source. Rule for the calls: active = hit-call score of the fitted dose curve at least 0.9, where 1 is the maximum; inactive = score below 0.9.

Key:
Details in all cases: mRNA level, 48 h; actives raise or lower the signal
[1] = read-out: ABC Transporter (ABCB11), ABCB11 (gene 8647); assay: LTEA_HepaRG_ABCB11: Life Technologies and Expression Analysis (LTEA) Assay for ABC Transporter (ABCB11) using HepaRG (AID 2283463)
Summary of the method: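 HepaRG, 48 h exposure, 8-pt half-log CRC top 100 uM, 0.5% DMSO vehicle, duplicates. Readout: TaqMan qRT-PCR of ABCB11 mRNA, housekeeping-normalized (ACTB/GAPDH/POLR2A). Bidirectional fit vs DMSO baseline.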

[2] = read-out: ABC Transporter (ABCC2), ABCC2 (gene 1244); assay: LTEA_HepaRG_ABCC2: Life Technologies and Expression Analysis (LTEA) Assay for ABC Transporter (ABCC2) using HepaRG (AID 2283464)
Summary of the method: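 Endpoint is ABCC2 transcript level from qRT-PCR, normalized to three housekeeping genes and fitted bidirectionally relative to DMSO. Human HepaRG cells received test chemical for 48 h at up to 100 uM (8 points, half-log steps, 0.5% DMSO), duplicate wells.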

[3] = read-out: Broad substrate specificity ATP-binding cassette transporter ABCG2 (Homo sapiens) (UniProt Q9UNQ0); assay: LTEA_HepaRG_ABCG2: Life Technologies and Expression Analysis (LTEA) Assay for ABC Transporter (ABCG2) using HepaRG (AID 2283465)
Summary of the method: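 HepaRG, 48 h exposure, 8-pt half-log series from 100 uM, 0.5% DMSO vehicle, duplicates. Readout: ABCG2 transcript by qRT-PCR (Fluidigm array), housekeeping-normalized; bidirectional curve fit relative to DMSO baseline.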

[4] = read-out: ATP-citrate lyase (ACLY), ACLY (gene 47); assay: LTEA_HepaRG_ACLY: Life Technologies and Expression Analysis (LTEA) Assay for ATP-citrate lyase (ACLY) using HepaRG (AID 2283466)
Summary of the method: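 qRT-PCR readout of ACLY transcript after 48 h chemical treatment of HepaRG cells; expression normalized to three housekeeping genes. Eight-point half-log series, highest 100 uM, 0.5% DMSO vehicle. Gain or loss fitted against DMSO baseline.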

[5] = read-out: Peroxisomal acyl-coenzyme A oxidase 1 (ACOX1) gene, ACOX1 (gene 51); assay: LTEA_HepaRG_ACOX1: Life Technologies and Expression Analysis (LTEA) Assay for Peroxisomal acyl-coenzyme A oxidase 1 (ACOX1) gene using HepaRG (AID 2283467)
Summary of the method: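 HepaRG, 48 h chemical exposure, 8-pt half-log series from 100 uM top, 0.5% DMSO vehicle, duplicates. Readout: ACOX1 mRNA by Fluidigm qRT-PCR, housekeeping-normalized; bidirectional fit vs DMSO baseline.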

[6] = read-out: Alkaline Phosphatase, Placental (ALPP) gene, ALPP (gene 250); assay: LTEA_HepaRG_ALPP: Life Technologies and Expression Analysis (LTEA) Assay for Alkaline Phosphatase, Placental (ALPP) gene using HepaRG (AID 2283468);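 for AC50: differentiated human HepaRG liver cells in serum-free induction medium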
Summary of the method: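 ALPP transcript level, measured by qRT-PCR and normalized to three housekeeping genes (ACTB, GAPDH, POLR2A), after 48 h dosing of differentiated HepaRG in serum-free induction medium. Top concentration 100 uM with half-log dilutions (8 points, 0.5% DMSO, duplicates); bidirectional fitting relative to DMSO.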

[7] = read-out: Bcl-2 (BAD) gene, BAD (gene 572); assay: LTEA_HepaRG_BAD: Life Technologies and Expression Analysis (LTEA) Assay for Bcl-2 (BAD) gene using HepaRG (AID 2283469)
Summary of the method: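 HepaRG, 48 h exposure, 8-pt half-log curve from 100 uM in 0.5% DMSO, duplicates. Readout: TaqMan qRT-PCR for BAD mRNA, housekeeping-normalised (ACTB/GAPDH/POLR2A); gain or loss fitted against DMSO baseline.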

[8] = read-out: Bcl-2 (BAX) gene, BAX (gene 581); assay: LTEA_HepaRG_BAX: Life Technologies and Expression Analysis (LTEA) Assay for Bcl-2 (BAX) gene using HepaRG (AID 2283470)
Summary of the method: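 Human HepaRG cells treated in duplicate for 48 h across eight concentrations (max 100 uM, 0.5% DMSO); BAX expression measured by qRT-PCR.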

[9] = read-out: adenosine kinase (ADK) gene, ADK (gene 132); assay: LTEA_HepaRG_ADK: Life Technologies and Expression Analysis (LTEA) Assay for adenosine kinase (ADK) gene using HepaRG (AID 2283471)
Summary of the method: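 Differentiated HepaRG cells dosed 48 h in serum-free induction medium, 0.5% DMSO vehicle, eight half-log concentrations from 100 uM, in duplicate. ADK mRNA by TaqMan qRT-PCR normalised to ACTB, GAPDH, POLR2A; bidirectional fit versus DMSO.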

[10] = read-out: Alpha-fetoprotein (AFP) gene, AFP (gene 174); assay: LTEA_HepaRG_AFP: Life Technologies and Expression Analysis (LTEA) Assay for Alpha-fetoprotein (AFP) gene using HepaRG (AID 2283472)
Summary of the method: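 Measures AFP mRNA change in HepaRG after 48 h chemical exposure (8 half-log concentrations, highest 100 uM, 0.5% DMSO). Fold change relative to DMSO, fitted in both directions.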

[11] = read-out: BCL2L11 (gene 10018); assay: LTEA_HepaRG_BCL2L11: Life Technologies and Expression Analysis (LTEA) Assay for Bcl-2 (BCL2L11) gene using HepaRG (AID 2283473)
Summary of the method: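 BCL2L11 transcript levels are measured by Fluidigm qRT-PCR, normalized to three housekeeping genes. HepaRG cultures were plated 48 h, then treated 48 h with test chemical (top 100 uM, half-log, 0.5% DMSO vehicle); curves were fitted bidirectionally against DMSO.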

[12] = read-out: Apolipoprotein A-V (APOA5) gene, APOA5 (gene 116519); assay: LTEA_HepaRG_APOA5: Life Technologies and Expression Analysis (LTEA) Assay for Apolipoprotein A-V (APOA5) gene using HepaRG (AID 2283474)
Summary of the method: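 APOA5 transcript levels were quantified by qRT-PCR, normalized to three housekeeping genes, after 48 h chemical treatment of HepaRG cells (8 points, 100 uM maximum, half-log steps, 0.5% DMSO). Curves fitted in both directions against vehicle.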

[13] = read-out: Bcl-2 (BID) gene, BID (gene 637); assay: LTEA_HepaRG_BID: Life Technologies and Expression Analysis (LTEA) Assay for Bcl-2 (BID) gene using HepaRG (AID 2283476)
Summary of the method: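 Assay used HepaRG hepatic cells treated 48 h in serum-free medium with half-log dilutions from 100 uM. Endpoint: BID mRNA, qRT-PCR, normalized to ACTB/GAPDH/POLR2A.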

[14] = read-out: Caspase-3 (Homo sapiens) (UniProt P42574); assay: LTEA_HepaRG_CASP3: Life Technologies and Expression Analysis (LTEA) Assay for cysteine-aspartic acid protease (CASP3) using HepaRG (AID 2283477)
Summary of the method: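 Expression of CASP3 was quantified by TaqMan qRT-PCR against three housekeeping genes (ACTB, GAPDH, POLR2A), bidirectionally versus 0.5% DMSO. HepaRG cultures received compounds in duplicate, top 100 uM with half-log steps, for 48 h in serum-free induction medium.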

[15] = read-out: Cytochrome P450 (CYP1A2), CYP1A2 (gene 1544); assay: LTEA_HepaRG_CYP1A2: Life Technologies and Expression Analysis (LTEA) Assay for Cytochrome P450 (CYP1A2) using HepaRG (AID 2283479)
Summary of the method: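 CYP1A2 transcript measured by TaqMan qRT-PCR against three housekeeping genes after 48-hour chemical exposure of HepaRG cells. Eight-point half-log series topping at 100 uM in 0.5% DMSO, duplicates; gain or loss fitted relative to vehicle.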

[16] = read-out: cysteine-aspartic acid protease (CASP8), CASP8 (gene 841); assay: LTEA_HepaRG_CASP8: Life Technologies and Expression Analysis (LTEA) Assay for cysteine-aspartic acid protease (CASP8) using HepaRG (AID 2283480)
Summary of the method: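 qRT-PCR readout of CASP8 mRNA, normalized to three housekeeping genes, after 48 h chemical exposure of HepaRG cells; 8-point half-log series, top 100 uM, 0.5% DMSO vehicle. Bidirectional curve fitting against DMSO baseline.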

[17] = read-out: Cytochrome P450 (CYP2B6), CYP2B6 (gene 1555); assay: LTEA_HepaRG_CYP2B6: Life Technologies and Expression Analysis (LTEA) Assay for Cytochrome P450 (CYP2B6) using HepaRG (AID 2283481)
Summary of the method: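 CYP2B6 transcript level quantified by qRT-PCR against three housekeeping genes, fitted bidirectionally relative to DMSO. HepaRG cultures received chemicals for 48 h, 8-point half-log series from 100 uM in 0.5% DMSO, duplicate wells, serum-free induction medium.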

[18] = read-out: Cytochrome P450 2C19 (Homo sapiens) (UniProt P33261); assay: LTEA_HepaRG_CYP2C19: Life Technologies and Expression Analysis (LTEA) Assay for CYP2C19 using HepaRG (AID 2283482)
Summary of the method: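 CYP2C19 transcript levels by qRT-PCR, normalized to three housekeeping genes, in HepaRG cells after 48 h chemical exposure. Eight-point half-log series topping at 100 uM, 0.5% DMSO vehicle. Increases and decreases both fitted against DMSO.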

[19] = read-out: CYP2C8 (gene 1558); assay: LTEA_HepaRG_CYP2C8: Life Technologies and Expression Analysis (LTEA) Assay for CYP2C8 using HepaRG (AID 2283483)
Summary of the method: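 HepaRG (human liver line), 48 h chemical exposure, 8-pt half-log series from 100 uM, 0.5% DMSO vehicle. Readout: CYP2C8 transcript by qRT-PCR, housekeeping-normalized. Bidirectional fit vs DMSO baseline.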

[20] = read-out: CYP2C9 (gene 1559); assay: LTEA_HepaRG_CYP2C9: Life Technologies and Expression Analysis (LTEA) Assay for CYP2C9 using HepaRG (AID 2283484)
Summary of the method: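 HepaRG, 48 h dosing, 8-pt half-log series, top 100 uM, 0.5% DMSO vehicle. Read-out: CYP2C9 transcript by TaqMan qRT-PCR, housekeeping-normalized (ACTB/GAPDH/POLR2A). Gain or loss fitted vs DMSO baseline.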

Measured: AC50

Caspase-3 (Homo sapiens), sequence (P42574 whole entry, looked up): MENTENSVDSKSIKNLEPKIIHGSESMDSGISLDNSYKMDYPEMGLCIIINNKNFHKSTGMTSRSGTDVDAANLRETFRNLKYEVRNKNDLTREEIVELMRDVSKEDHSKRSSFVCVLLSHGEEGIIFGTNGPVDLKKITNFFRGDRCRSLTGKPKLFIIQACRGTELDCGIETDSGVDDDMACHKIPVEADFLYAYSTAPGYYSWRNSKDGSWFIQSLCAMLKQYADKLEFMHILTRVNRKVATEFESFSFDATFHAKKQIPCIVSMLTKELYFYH
Cytochrome P450 2C19 (Homo sapiens), sequence (P33261 whole entry, looked up): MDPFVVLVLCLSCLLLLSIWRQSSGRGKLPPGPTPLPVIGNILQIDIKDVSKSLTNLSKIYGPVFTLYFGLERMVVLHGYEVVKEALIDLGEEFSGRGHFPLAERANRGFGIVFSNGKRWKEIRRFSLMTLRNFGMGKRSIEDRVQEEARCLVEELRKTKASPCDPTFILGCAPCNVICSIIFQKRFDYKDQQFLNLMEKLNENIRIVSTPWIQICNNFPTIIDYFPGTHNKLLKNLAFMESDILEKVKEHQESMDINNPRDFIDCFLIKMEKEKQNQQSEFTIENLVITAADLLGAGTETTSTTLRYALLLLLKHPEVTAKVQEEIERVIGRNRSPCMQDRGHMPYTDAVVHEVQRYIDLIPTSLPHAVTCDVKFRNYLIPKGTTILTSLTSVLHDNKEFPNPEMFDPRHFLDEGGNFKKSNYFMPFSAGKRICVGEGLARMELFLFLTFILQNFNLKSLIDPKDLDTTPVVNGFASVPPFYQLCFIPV
Broad substrate specificity ATP-binding cassette transporter ABCG2 (Homo sapiens), sequence (Q9UNQ0 whole entry, looked up): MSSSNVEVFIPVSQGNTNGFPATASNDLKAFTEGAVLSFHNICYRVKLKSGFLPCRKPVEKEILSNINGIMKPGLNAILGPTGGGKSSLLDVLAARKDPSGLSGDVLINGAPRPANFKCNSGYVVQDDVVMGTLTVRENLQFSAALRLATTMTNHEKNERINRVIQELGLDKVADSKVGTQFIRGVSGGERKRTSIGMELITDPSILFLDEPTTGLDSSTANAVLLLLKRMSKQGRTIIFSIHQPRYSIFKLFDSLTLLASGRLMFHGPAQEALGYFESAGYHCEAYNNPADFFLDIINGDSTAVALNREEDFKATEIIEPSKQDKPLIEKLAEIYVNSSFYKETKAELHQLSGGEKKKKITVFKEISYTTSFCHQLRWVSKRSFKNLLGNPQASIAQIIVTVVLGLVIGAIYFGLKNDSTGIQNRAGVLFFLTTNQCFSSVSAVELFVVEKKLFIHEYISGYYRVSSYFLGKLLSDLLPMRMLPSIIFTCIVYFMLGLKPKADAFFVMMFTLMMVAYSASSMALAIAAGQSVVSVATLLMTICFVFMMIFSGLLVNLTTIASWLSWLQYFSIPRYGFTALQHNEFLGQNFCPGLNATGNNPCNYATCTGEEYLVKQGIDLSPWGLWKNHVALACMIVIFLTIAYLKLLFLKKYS

C[C@]12CCC(=O)C[C@@H]1CC[C@@H]1[C@@H]2CC[C@]2(C)[C@@H](O)CC[C@@H]12
active: [1] 50 µM | [15] 65.1 µM | [18] 23.6 µM
inactive: all other assays above

O=C1C2(Cl)C3(Cl)C4(Cl)C(Cl)(Cl)C5(Cl)C3(Cl)C1(Cl)C5(Cl)C24Cl (centres undefined)
active: [2] 93.6 µM | [3] 15.8 µM | [4] 93.1 µM | [5] 0.0893 µM | [6] 26.7 µM | [8] 87.5 µM | [10] 24.1 µM | [14] 92.3 µM | [15] 8.79 µM | [17] 93.5 µM | [18] 26.4 µM | [19] 25.2 µM | [20] 94.1 µM
inactive: [1] | [7] | [9] | [11] | [12] | [13] | [16]

CCC(=O)C(CC(C)N(C)C)(c1ccccc1)c1ccccc1 (centres undefined)
active: [10] 36.2 µM | [15] 36.2 µM | [17] 2.41 µM | [18] 10.1 µM
inactive: all other assays above

CCN1CCC2(CC1)COc1cc3c(cc12)N(C(=O)c1ccc(-c2ccc(-c4nnc(C)o4)cc2C)cc1)CC3
active: [2] 18.5 µM | [4] 21.5 µM | [5] 30.2 µM | [9] 21.3 µM | [12] 24.6 µM | [16] 21.8 µM | [17] 28.3 µM | [18] 21.9 µM | [20] 21.4 µM
inactive: all other assays above

C=CC(=O)OCCCCCC(C)C
active: [12] 0.483 µM | [15] 50 µM
inactive: all other assays above

COc1cc(-c2ccc(N)c(OC)c2)ccc1N
inactive: [1] | [2] | [3] | [4] | [5] | [6] | [7] | [8] | [9] | [11] | [12] | [13] | [14] | [16] | [18] | [19] | [20]
active: [1] 71.5 µM | [2] 50 µM | [3] 25 µM | [10] 50 µM | [15] 23.6 µM and 25.8 µM | [17] 3.49 µM and 4.26 µM | [20] 77.4 µM

CCOP(=S)(OCC)SCSP(=S)(OCC)OCC
active: [2] 50 µM | [4] 78.7 µM | [9] 0.106 µM | [10] 50 µM | [11] 0.228 µM | [14] 0.095 µM | [15] 50 µM | [17] 13 µM | [18] 26.1 µM | [19] 0.121 µM
inactive: all other assays above

CC(=O)[O][Hg][c]1ccccc1
active: [1] 1.22 µM | [2] 27.2 µM | [4] 23.3 µM | [5] 15.2 µM | [6] 0.646 µM | [7] 12.7 µM | [8] 0.552 µM | [9] 31.5 µM | [10] 5 µM | [11] 11.9 µM | [12] 4.21 µM | [14] 23.1 µM | [15] 5 µM | [16] 26.6 µM | [17] 6.12 µM | [18] 5 µM | [19] 5 µM | [20] 0.862 µM
inactive: [3] | [13]
